Composite z-score and z-score data for 14 molecules are collected here from PubChem BioAssay.

Active and inactive are the calls of the source.

In assay [1] the test system is Plasmodium falciparum Sir2 (PF13_0152, Sir2A). The assay is described as follows: Plasmodium falciparum Sir2A binding compounds – biochemical, small-molecule microarray, 635 nm fluorescence, primary screen (AID 1098).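 Further: score merges spot fluorescence intensity with its signal-to-noise ratio.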 The conditions noted are these: fluorescence 635 nm, higher = more signal.
The nature of assay [2]: probe aDKK1 binding to arrayed compounds – biochemical, biotinylated probe, 635/667 nm fluorescence, primary screen (AID 1099).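 Further: score merges 667nm spot fluorescence with signal to noise across triplicate slides; reference of the scale not given here.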 Conditions: small-molecule microarray, higher = more signal.
A short description of assay [3]: probe aCHRDL2 binding to arrayed compounds – biochemical, biotinylated probe, 635/667 nm fluorescence, primary screen (AID 1100). Conditions: small-molecule microarray, higher = more signal.
Assay [4] in a line: change in splice reporter luminescence, either direction, cell-based, HEK293, spliceosome inhibition project, primary screen (AID 1101).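 Further: HEK293 cells carrying a splicing-competent luciferase reporter gene; test concentration not given here.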 The conditions noted are these: HEK293 splicing luciferase reporter, 24 h, higher = more signal, called active from +8 up or from −8 down. On the technique in general: In a reporter assay the amount or activity of a reporter protein is the signal.

Assay [5] concerns the target Fibroblast growth factor 10 (Homo sapiens) (UniProt O15520). As to the kind of experiment: compounds binding fibroblast growth factor 10 – biochemical, small-molecule microarray, 635 nm fluorescence, primary screen (AID 1102). Conditions: FGF10 binding, fluorescence 635 nm, higher = more signal.
Assay [6] has as its system glycogen synthase kinase-3 (GSK3A per assay name; protocol says GSK3B). The assay is described as follows: compounds binding glycogen synthase kinase-3 – biochemical, small-molecule microarray, 635 nm fluorescence, GSK3A, primary screen (AID 1103). Further: the record names both GSK3A and GSK3B. Conditions: fluorescence 635 nm, higher = more signal.
Assay [7] addresses Epidermal growth factor receptor (Homo sapiens) (UniProt P00533). The assay is described as follows: compounds binding epidermal growth factor receptor – biochemical, small-molecule microarray, 635 nm fluorescence, primary screen (AID 1104).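 Further: score merges 667 nm emission intensity with spot signal to noise over triplicate slides.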 The conditions noted are these: EGFR binding, higher = more signal.
The target in assay [8] is Follistatin-related protein 3 (Homo sapiens) (UniProt O95633). As to the kind of experiment: compounds binding follistatin-related protein 3 – biochemical, small-molecule microarray, 635 nm fluorescence, primary screen (AID 1105).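 Further: score merges emission near 667 nm and signal to noise per printed spot across three slides.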 Conditions: FSTL3 binding, higher = more signal.
Assay [9] concerns the target Dickkopf-related protein 1 (Homo sapiens) (UniProt O94907). As to the kind of experiment: small molecules binding DKK1 protein – biochemical, small-molecule microarray, 635 nm fluorescence scan, primary screen (AID 1106).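 Further: score merges emission near 667 nm with signal to noise over three replicate slides.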 Conditions: higher = more signal.
Assay [10] relates to Inhibin beta A chain (activin A). The assay is described as follows: small molecules binding activin A – biochemical, small-molecule microarray, 635 nm fluorescence scan, primary screen (AID 1107).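 Further: mouse activin A protein probed at 4.33 µg/mL on printed slides; score merges bound-protein fluorescence near 667 nm with spot signal-to-noise.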 Conditions: INHBA, higher = more signal.

Chain of Fibroblast growth factor 10 (Homo sapiens) (O15520 whole entry, looked up): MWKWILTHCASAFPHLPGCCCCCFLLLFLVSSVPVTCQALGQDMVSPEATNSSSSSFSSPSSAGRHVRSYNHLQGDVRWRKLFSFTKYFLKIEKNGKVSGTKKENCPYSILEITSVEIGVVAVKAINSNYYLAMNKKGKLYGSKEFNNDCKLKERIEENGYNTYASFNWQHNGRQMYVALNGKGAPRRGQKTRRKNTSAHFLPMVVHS
Chain of Dickkopf-related protein 1 (Homo sapiens) (O94907 whole entry, looked up): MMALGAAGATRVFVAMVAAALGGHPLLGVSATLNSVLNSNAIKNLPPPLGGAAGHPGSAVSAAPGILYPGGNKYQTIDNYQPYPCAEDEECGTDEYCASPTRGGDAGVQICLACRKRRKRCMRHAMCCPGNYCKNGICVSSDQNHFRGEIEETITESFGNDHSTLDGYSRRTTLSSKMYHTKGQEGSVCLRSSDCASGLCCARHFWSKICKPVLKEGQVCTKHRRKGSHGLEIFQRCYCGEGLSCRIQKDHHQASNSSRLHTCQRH
Chain of Epidermal growth factor receptor (Homo sapiens) (P00533 whole entry, looked up): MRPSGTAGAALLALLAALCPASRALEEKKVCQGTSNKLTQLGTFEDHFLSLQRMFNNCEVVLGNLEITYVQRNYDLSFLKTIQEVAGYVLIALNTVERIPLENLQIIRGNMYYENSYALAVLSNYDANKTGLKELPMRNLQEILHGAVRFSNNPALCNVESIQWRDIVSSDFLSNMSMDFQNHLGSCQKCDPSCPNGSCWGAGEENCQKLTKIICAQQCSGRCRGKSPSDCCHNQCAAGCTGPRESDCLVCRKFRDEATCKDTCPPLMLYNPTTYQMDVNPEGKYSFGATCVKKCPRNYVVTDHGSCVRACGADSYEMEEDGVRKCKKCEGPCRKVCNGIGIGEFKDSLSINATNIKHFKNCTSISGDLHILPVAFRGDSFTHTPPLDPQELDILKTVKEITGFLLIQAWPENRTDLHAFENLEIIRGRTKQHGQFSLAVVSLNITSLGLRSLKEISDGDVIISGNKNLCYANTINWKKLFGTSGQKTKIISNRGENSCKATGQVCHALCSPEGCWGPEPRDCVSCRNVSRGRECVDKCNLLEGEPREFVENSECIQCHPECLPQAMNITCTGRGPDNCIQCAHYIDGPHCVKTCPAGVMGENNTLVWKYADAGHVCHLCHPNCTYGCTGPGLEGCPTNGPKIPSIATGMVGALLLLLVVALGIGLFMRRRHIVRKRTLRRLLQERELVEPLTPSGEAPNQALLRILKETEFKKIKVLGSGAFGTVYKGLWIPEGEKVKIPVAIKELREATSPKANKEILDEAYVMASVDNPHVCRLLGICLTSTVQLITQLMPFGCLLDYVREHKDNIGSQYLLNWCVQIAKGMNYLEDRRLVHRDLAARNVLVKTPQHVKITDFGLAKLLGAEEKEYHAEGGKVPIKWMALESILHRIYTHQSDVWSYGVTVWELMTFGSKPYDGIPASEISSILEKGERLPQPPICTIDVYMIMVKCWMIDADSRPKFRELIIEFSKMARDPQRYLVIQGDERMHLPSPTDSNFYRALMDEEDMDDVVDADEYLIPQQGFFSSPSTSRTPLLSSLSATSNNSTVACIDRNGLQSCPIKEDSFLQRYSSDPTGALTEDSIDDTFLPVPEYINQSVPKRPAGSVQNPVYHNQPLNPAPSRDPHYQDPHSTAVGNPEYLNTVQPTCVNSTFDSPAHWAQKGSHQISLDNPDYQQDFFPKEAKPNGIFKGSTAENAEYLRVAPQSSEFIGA
Chain of Follistatin-related protein 3 (Homo sapiens) (O95633 whole entry, looked up): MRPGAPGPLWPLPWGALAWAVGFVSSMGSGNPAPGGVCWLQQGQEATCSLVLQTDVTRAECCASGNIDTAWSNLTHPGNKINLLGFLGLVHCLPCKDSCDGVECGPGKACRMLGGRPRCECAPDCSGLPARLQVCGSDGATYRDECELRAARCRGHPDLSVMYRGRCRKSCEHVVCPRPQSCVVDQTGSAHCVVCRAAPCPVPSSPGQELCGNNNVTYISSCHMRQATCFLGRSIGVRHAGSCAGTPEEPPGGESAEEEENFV

`C[N+](C)(C)CCCCCCNC(=O)[C@@H]1C[C@@H]2C(=O)N[C@@H](Cc3ccccc3)C(=O)N2[C@@H]1c1ccc(O)cc1`: the composite z-score in assay [1] is 1.61; in assay [2], -0.409; in [3], -0.578; in [5] it was 1.21; in assay [6], 0.89; in assay [7] it was 0.776. The composite z-score came out at 1.48 in assay [8], 0.92 in assay [9] and 0.633 in assay [10]. In addition, the z-score in assay [4] was 0.372 (inactive).

Turning to `CCCC[C@@H]1C[C@H]1[C@@H](NC(=O)Cc1ccccc1)c1ccc(Cl)cc1`, the composite z-score in assay [1] was determined as 0.906; in assay [2] it was 1.22; in [3], 1.45; in assay [5], 0.592; in assay [6] it was 0.937; in assay [7], 0.0572. Also, the values for the composite z-score in assay [8], in [9] and in [10] were 0.868, -0.946 and 0.674, respectively. Besides, in assay [4], the z-score was -0.0981 (inactive).

As to `CC(=O)n1cc(C(O)C2C=CC3C(=O)N(c4ccccc4)C(=O)C3N2Nc2ccccc2F)c2ccccc21` (stereo not given), the composite z-score in [1] is 1.76; in [2] it was -0.167; in [3] it was 0.483; in [5] it was -0.191; in assay [6], -0.0798; in assay [7], -0.801. The composite z-score is -0.638 in assay [8], -1.18 in assay [9] and -0.551 in [10]. The z-score in [4] is -1.68 (inactive).

As to `CN1C(=O)C2C=CC(C(O)c3ccc(-c4ccccc4)s3)N(Nc3ccccc3)C2C1=O` (stereo not given), the composite z-score came out at 1.27 in [1]; 0.644 in assay [2]; 1.1 in [3]; 0.737 in assay [5]; 0.703 in assay [6]; 0.138 in [7]. For the same molecule, the composite z-score in assay [8] is 0.898; in [9] it was -0.0947; in [10], 1.23. Besides, in assay [4], the z-score was 1.43 (inactive).

As for `C=C(COC)/C(=C/C[C@H](OC(=O)c1ccncc1)c1cccc(OCCO)c1)c1cnc2ccccc2c1`, the composite z-score in assay [1] amounted to 0.691; in assay [2], 0.199; in [3] it was 0.293; in assay [5], 1.05; in assay [6] it was 1.3; in [7], 0.855. Further, the values for the composite z-score in [8], in assay [9] and in assay [10] were 1.45, 0.938 and 1.2, respectively. Moreover, the z-score in [4] was 0.0664 (inactive).

Take `CCCCC(O)C1C=CC2C(=O)N(C)C(=O)C2N1Nc1ccccc1` (stereo not given): the composite z-score in assay [1] was 0.236; in [2] it was 0.304; in [3], 0.411; in [5], 0.191; in assay [6] it was -0.0703; in assay [7] it was -0.319. For the same molecule, the composite z-score in assay [8] was 0.0934; in [9], -0.8; in [10], 1.24. Also, in assay [4], the z-score was 0.94 (inactive).

Consider `Cc1ccc(S[C@]2(C(=O)NCC(F)(F)F)CC(=O)N(C3CCCCC3)[C@@H]2c2ccc(CO)cc2)cc1`, for which the composite z-score in assay [1] is 1.58; in [2] it was 0.433; in assay [3], 0.83; in assay [5] it was 0.162; in assay [6], -0.374; in assay [7], -0.235. Moreover, the composite z-score was -0.517 in [8], -1.09 in assay [9] and -0.0076 in assay [10]. The z-score in [4] was 0.113 (inactive).

Consider `C=CCC(OC(C)=O)[C@@H]1[C@@H](N(Cc2cccc3ccccc23)C(=O)c2ccc(C)cc2)c2cc(OCCCO)ccc2N1C(=O)c1ccc2ccccc2n1` (stereo not given in full), for which the composite z-score was 0.206 in [1]; -0.16 in assay [2]; 0.322 in assay [3]; 0.0635 in assay [5]; 0.104 in [6]; 0.386 in [7]. The composite z-score in assay [8] came to 0.29; in assay [9], 0.145; in [10], 0.863. Besides, the z-score in [4] was -1.47 (inactive).

For `CCOC(=O)C1=CC[C@@H](c2ccccc2)N(S(=O)(=O)c2ccc(C)cc2)[C@H]1C#N`, the composite z-score was 1.54 in assay [1]; 0.507 in assay [2]; 0.56 in assay [3]; 0.417 in assay [5]; 0.73 in assay [6]; -0.106 in assay [7]. In addition, the composite z-score is -0.111 in [8], -0.377 in [9] and -0.0426 in [10]. Moreover, the z-score in assay [4] was 0.705 (inactive).

As to `CCOC(=O)C1=CC[C@@H](c2ccccc2)N(S(=O)(=O)C[Si](C)(C)C)[C@H]1c1ccccc1`, the composite z-score in [1] was 1.09; in [2] it was 0.319; in assay [3] it was -0.0475; in assay [5], 0.78; in [6] it was 0.651; in assay [7], 0.461. Also, the composite z-score in [8] is 1.37; in assay [9] it was 0.405; in assay [10] it was 0.193. Besides, in assay [4], the z-score was -1.02 (inactive).

Take `CC(C)[Si](C#CCCCC#N)(O[C@H](c1ccccc1)c1cn([C@H](C)c2ccccc2)nn1)C(C)C`: the composite z-score in [1] is 0.475; in [2], 0.0086; in [3] it was -0.453; in assay [5], 0.524; in [6] it was 0.973; in assay [7], 0.22. For the same molecule, the composite z-score in assay [8] was 1.08; in assay [9], 0.668; in assay [10], -0.301. Further, the z-score in [4] is -3.01 (inactive).

With `C=CCC(OC(C)=O)[C@@H]1[C@@H](N(Cc2cc3ccccc3o2)C(=O)Cc2ccc(OC)cc2)c2cc(OCCCO)ccc2N1C(=O)Cc1ccc2ccccc2c1` (stereo not given in full), the composite z-score in [1] is -0.542; in assay [2], -0.217; in assay [3], 0.689; in [5], -0.448; in assay [6], -1.52; in assay [7] it was -0.227. Besides, the composite z-score in assay [8] is -0.471; in assay [9] it was -0.62; in assay [10] it was 0.806. In [4], the z-score is -0.475 (inactive).

In the case of `CCCCN1CC=CC23O[C@@H]4/C=C\CCC(C)OC(=O)C4[C@H]2C(=O)N(C(C)CO)[C@@H]3C1=O` (stereo not given in full), the composite z-score in assay [1] was 0.356; in assay [2] it was -0.463; in assay [3] it was -0.471; in assay [5] it was -0.816; in assay [6], -0.937; in [7] it was -0.659. For the same molecule, the composite z-score in assay [8] is -0.719; in assay [9] it was -0.127; in assay [10], 1.19. In [4], the z-score was 1.07 (inactive).

With `CC(C)C[C@@H]1NC(=O)[C@@H]2C[C@H](C(=O)O)[C@H](c3ccc(O)cc3)N2C1=O`, the composite z-score worked out at 1.44 in [1]; 0.361 in assay [2]; 0.383 in assay [3]; 0.914 in assay [5]; 1.31 in assay [6]; 0.801 in [7]. For the same molecule, the composite z-score in assay [8] was 1.25; in [9], 0.976; in assay [10] it was -0.0021. Besides, the z-score in assay [4] was -0.687 (inactive).
